Among the data in PubChem BioAssay (EPA / NIEHS) are AC50 and outcome values, retold here.

Records with an inconclusive call do not appear. Active and inactive are the calls of the source. Rule for the calls, unless noted: active = hit-call score of the fitted dose curve at least 0.9, where 1 is the maximum; inactive = score below 0.9.

Assay [1] has as its system Thyroperoxidase (TPO), gene 54314. Description: CCTE_Simmons_AUR_rTPO: CCTE's Amplex UltraRed Assay for Thyroperoxidase (TPO) Inhibition, Simmons Lab (AID 2283662; active = hit-call score of the fitted dose curve at least 0.9, where 1 is the maximum;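 note: potency for loss of signal meaning inhibition of peroxidase activity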). An outline of the steps:
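Endpoint is decreased Amplex UltraRed fluorescence after a 30-min, 37C reaction of rat thyroid microsomes with 300 uM H2O2. Eight test concentrations (5 nM–87.5 uM final) in 0.5% DMSO, three biological replicates each.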

The nature of assay [2]: CCTE_Simmons_CellTiterGLO_HEK293T: Viability Assessment in CCTE's Assays for Thyroperoxidase (TPO) Inhibition, Simmons Lab (AID 2283665; active = hit-call score of the fitted dose curve at least 0.9, where 1 is the maximum;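 note: cells exposed to compound for 24 h before readout; actives reduce ATP signal below DMSO vehicle meaning cytotoxicity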). Summed up: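 Luminescent ATP readout (CellTiter-Glo, 20 min at room temperature) after 24 hr exposure of HEK293T cells to 5 nM–87.5 uM final compound; signal loss relative to DMSO vehicle indicated cytotoxicity; dichlone titrated as positive control.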

The target in assay [3] is Luciferin 4-monooxygenase (Photinus pyralis) (UniProt P08659). Kind of assay: CCTE_Simmons_QuantiLum_inhib_2: CCTE's Firefly Luciferase Inhibition Assay, Simmons Lab (AID 2283767; active = hit-call score of the fitted dose curve at least 0.9, where 1 is the maximum). Summed up: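 Cell-free QuantiLum luciferase, 5 ng/well; compounds 5 nM–87.5 uM final, 8 conc, 0.5% DMSO; 30 min, 37C, dark. Detection reagent (150 uM D-luciferin, 147 uM dATP, CoA, DTT, pH 7.8 final) injected per well, kinetic luminescence. Triplicate biological replicates.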

Assay [4] deals with THRB (gene 7068) (UniProt P10828). Description: TOX21_TRB_BLA_Agonist_Followup_ratio: Tox21 Thyroid Hormone Receptor beta Agonism Beta-lactamase (BLA) Follow-Up Assay, Ratio (AID 2283954; active = hit-call score of the fitted dose curve at least 0.9, where 1 is the maximum). Summed up: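 Agonist mode: compounds (11-point, triplicate) incubated 18 h with HEK293T cells carrying GAL4-DBD/human TRβ-LBD and UAS-β-lactamase. Blue/green (460/530 nm) FRET ratio read after 2 h CCF4-AM loading; CellTiter-Glo viability run in the same plates.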

Assay [5] can be described thus: CCTE_Mundy_HCI_Cortical_Synap_Neur_Matur_SynapseCount: CCTE's Synaptogenesis and Neurite Maturation Assay in rat cortical cells for Synapse Count, Mundy Lab (AID 2284218). Summed up:
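Read-out: synapse number per neuron, automated high-content imaging of fixed cells immunostained for MAP2 and synaptophysin plus Hoechst nuclei. Rat primary cortical cultures, AraC at DIV 5, chemical dosing DIV 7–12. Positive-direction fit relative to DMSO.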

Assay [6] is described as follows: CCTE_Mundy_HCI_hNP1_Pro_ResponderAvgInten: CCTE's Proliferation Assay in human neuroprogenitor cells, Mundy Lab (AID 2284224; active = hit-call score of the fitted dose curve at least 0.9, where 1 is the maximum;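 note: human neural progenitor cells hNP1 derived from WA09 embryonic stem cells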). An outline of the steps:
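Proliferation read as average intensity of BrdU-positive cells, imaged at 26.25 h post-dosing: chemical exposure started after 40–44 h culture, BrdU during final 4 h, paraformaldehyde fixation. Positive-direction fit relative to DMSO.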

Assay [7] can be described thus: CCTE_Mundy_HCI_Cortical_NOG_NeuronCount: CCTE's Neurite Outgrowth Assay in rat cortical cells for Neuron Count, Mundy Lab (AID 2284236; active = hit-call score of the fitted dose curve at least 0.9, where 1 is the maximum;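 note: neurons counted by imaging betaIII-tubulin and Hoechst stained cortical cells; cells exposed to compound for about 48 hours before fixation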). Summed up:
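Read-out: neuron number by high-content imaging of betaIII-tubulin (Alexa Fluor-488) and Hoechst-labelled rat primary cortical cells.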

Assay [8] in a line: CCTE_Mundy_HCI_hNP1_Casp3_7: CCTE's Caspase-Glo 3/7 Assay in human neuroprogenitor cells for Apoptosis, Mundy Lab (AID 2284240). Summed up:
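Luminescent caspase-3/7 readout, 26.5 h post-dose, in human neural progenitor cells from WA09 embryonic stem cells. Cells grew 40–44 h at 37 °C, 5% CO2 before chemical addition. Activity analysed as signal increase over DMSO baseline.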

Assay [9] in a line: IUF_NPC2c_oligodendrocyte_migration_120hr: Leibniz Research Institute for Environmental Medicine (IUF) 120-hour Neural Progenitor Cell Migration Assay for Oligodendrocyte Migration (NPC2c) (AID 2284297).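 Note: O4-positive oligodendrocyte migration distance divided by radial glia migration distance.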 An outline of the steps:
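Exposure runs 5 days from differentiation onset at 37C, seven concentrations plus solvent control, DMSO at most 0.1%, applied to primary hNPC spheres on laminin. After fixation, O4 immunostaining gives oligodendrocyte distance from the sphere core, relative to radial glia migration.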

Assay [10] in a line: IUF_NPC2a_radial_glia_migration_120hr: Leibniz Research Institute for Environmental Medicine (IUF) 120-hour Neural Progenitor Cell Migration Assay for Radial Glia Migration (NPC2a) (AID 2284298). Summed up:
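Migration distance in um, sphere core edge to migration-area edge, derived by nuclei-density algorithm from Hoechst images after 120 h compound exposure. Primary hNPC spheres differentiated on poly-D-lysine/laminin in N2 medium, 37C; medium half-replaced day 3.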

Assay [11] is described as follows: IUF_NPC2a_radial_glia_migration_72hr: Leibniz Research Institute for Environmental Medicine (IUF) 72-hour Neural Progenitor Cell Migration Assay for Radial Glia Migration (NPC2a) (AID 2284299). An outline of the steps: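 Readout: mean of four manual brightfield measurements of radial glia migration distance (um) at 72 h. hNPC spheres (0.3 mm) exposed to 7 compound concentrations plus solvent control on PDL/laminin, 37C, 5% CO2; activity fitted relative to DMSO.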

Assay [12] in a line: IUF_NPC2b_neuronal_migration_120hr: Leibniz Research Institute for Environmental Medicine (IUF) 120-hour Neural Progenitor Cell Migration Assay for Neuron Migration (NPC2b) (AID 2284300). Summed up: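 TUBB3-positive neurons are imaged after 120 h of differentiation, and their mean distance from the sphere edge is normalised to radial glia migration. Single 0.3 mm fetal hNPC spheres on poly-D-lysine/laminin received 7 compound concentrations, ≤0.1% DMSO, refreshed at day 3.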

Assay [13] can be described thus: IUF_NPC3_neuronal_differentiation_120hr: Leibniz Research Institute for Environmental Medicine (IUF) 120-hour Neuronal Differentiation Assay (NPC3) (AID 2284301). An outline of the steps:
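hNPC spheres, PDL/laminin, DMEM/F12 3:1 + 1% N2, 37C, 5% CO2; 7 concentrations + solvent control, 5 d exposure, half-change day 3. Fix 120 h; TUBB3/Hoechst ICC, CNN neuron calling; % neurons vs nuclei, DMSO-normalized.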

Assay [14] can be described thus: IUF_NPC4_neurite_length_120hr: Leibniz Research Institute for Environmental Medicine (IUF) 120-hour Neuronal Morphology Assay for Neurite Length (NPC4) (AID 2284302). An outline of the steps:
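hNPC spheres (0.3 mm, fetal brain GW 16-19) on PDL/laminin, DMEM:F12 3:1 + 1% N2, 37C 5% CO2; 7 concs + solvent control, day 0-5, half medium change d3; fix 120 h, TUBB3 ICC, mean neurite length um vs DMSO.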

The nature of assay [15]: IUF_NPC5_oligodendrocyte_differentiation_120hr: Leibniz Research Institute for Environmental Medicine (IUF) 120-hour Oligodendrocyte Differentiation Assay (NPC5) (AID 2284304; active = hit-call score of the fitted dose curve at least 0.9, where 1 is the maximum;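 note: primary human fetal neural progenitor spheres plated to migrate and differentiate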). An outline of the steps:
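Oligodendrocyte differentiation scored as O4-positive cells, found by CNN image analysis, as percent of Hoechst-stained nuclei in the migration area. Scoring followed 5 days of exposure of plated hNPC neurospheres differentiating in DMEM/F12 N2 medium at 37C, with compound refreshed at day 3.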

The nature of assay [16]: IUF_NPC2-5_cytotoxicity_72hr: Cytotoxicity Assessment at 72 hours in the Leibniz Research Institute for Environmental Medicine (IUF) Neural Progenitor Cell Migration and Differentiation Assay for Cytotoxicity (NPC2-5) (AID 2284306; active = hit-call score of the fitted dose curve at least 0.9, where 1 is the maximum;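 note: LDH release into supernatant measured by resorufin fluorescence marking membrane damage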). Summed up: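 hNPC spheres (0.3 mm), PDL/laminin, DMEM/F12 3:1 + 1% N2; cpd from d0, 7 concs + SC, DMSO max 0.1%; half-medium refresh d3. Readout: supernatant LDH via resorufin fluorescence (RFU), 72 h; gain-of-signal fit.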

A short description of assay [17]: IUF_NPC2-5_cytotoxicity_120hr: Cytotoxicity Assessment at 120 hours in the Leibniz Research Institute for Environmental Medicine (IUF) Neural Progenitor Cell Migration and Differentiation Assay (NPC2-5) (AID 2284307; active = hit-call score of the fitted dose curve at least 0.9, where 1 is the maximum;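 for AC50: LDH released into supernatant as membrane damage marker via resorufin fluorescence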). An outline of the steps:
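Membrane-integrity loss measured as LDH activity in medium supernatant via resazurin-to-resorufin fluorescence after 120 h exposure. hNPC spheres from GW 16-19 fetal cortex differentiated on poly-D-lysine/laminin, 37C, medium half-refreshed day 3; seven concentrations, DMSO max 0.1%.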

Assay [18] is described as follows: IUF_NPC2-5_cell_number_120hr: Cell Number Assessment at 120 hours in the Leibniz Research Institute for Environmental Medicine (IUF) Neural Progenitor Cell Migration and Differentiation Assay (NPC2-5) (AID 2284308).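 Note: count of Hoechst-stained nuclei in migration zone around plated human neural progenitor spheres.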 Summed up: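 Counting of all Hoechst-stained nuclei in the migration area at 120 h, versus DMSO control. Primary hNPC spheres differentiated on poly-D-lysine/laminin in N2 medium at 37C, dosed from day 0 (7 concentrations, DMSO ≤0.1%), half-refed day 3.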

Assay [19] can be described thus: IUF_NPC2-5_viability_120hr: Viability Assessment at 120 hours in the Leibniz Research Institute for Environmental Medicine (IUF) Neural Progenitor Cell Migration and Differentiation Assay (NPC2-5) (AID 2284312). An outline of the steps:
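Human fetal neural progenitor spheres (0.3 mm) plated on poly-D-lysine/laminin in N2 differentiation medium, exposed 120 h with half-medium refresh at day 3. Viability by alamar blue resazurin fluorescence; 7 concentrations, DMSO max 0.1%.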

Assay [20] can be described thus: IUF_NPC1_cytotoxicity_72hr: Cytotoxicity Assessment at 72 hours in the Leibniz Research Institute for Environmental Medicine (IUF) Neural Progenitor Cell Proliferation Assay (NPC1) (AID 2284332; active = hit-call score of the fitted dose curve at least 0.9, where 1 is the maximum;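 note: rising LDH signal means more cytotoxicity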). Summed up:
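LDH in supernatant, resazurin→resorufin fluorescence (RFU), 72 h exposure, no re-dosing. Cells: primary hNPC spheres, one per well, EGF+FGF medium, 37C/5% CO2, pH 7.2-7.6. Fit: positive direction vs baseline and dynamic range.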

Chain of Luciferin 4-monooxygenase (Photinus pyralis) (P08659 whole entry, looked up): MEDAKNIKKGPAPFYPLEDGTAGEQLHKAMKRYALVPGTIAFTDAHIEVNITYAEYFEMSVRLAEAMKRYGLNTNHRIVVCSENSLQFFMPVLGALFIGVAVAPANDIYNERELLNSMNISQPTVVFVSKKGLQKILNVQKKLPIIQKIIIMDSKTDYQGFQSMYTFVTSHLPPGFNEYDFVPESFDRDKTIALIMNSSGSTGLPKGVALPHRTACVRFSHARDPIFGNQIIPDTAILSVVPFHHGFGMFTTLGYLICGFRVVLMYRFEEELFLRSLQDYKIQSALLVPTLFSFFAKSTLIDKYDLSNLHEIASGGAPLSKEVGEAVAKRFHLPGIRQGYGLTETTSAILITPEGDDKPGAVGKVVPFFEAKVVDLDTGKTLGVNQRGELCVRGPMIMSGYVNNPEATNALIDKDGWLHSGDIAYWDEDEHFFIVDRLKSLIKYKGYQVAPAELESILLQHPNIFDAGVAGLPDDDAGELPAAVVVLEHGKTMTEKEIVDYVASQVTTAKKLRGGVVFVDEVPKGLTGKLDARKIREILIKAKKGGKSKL
Chain of THRB (gene 7068) (P10828 whole entry, looked up, the tested form may be a part): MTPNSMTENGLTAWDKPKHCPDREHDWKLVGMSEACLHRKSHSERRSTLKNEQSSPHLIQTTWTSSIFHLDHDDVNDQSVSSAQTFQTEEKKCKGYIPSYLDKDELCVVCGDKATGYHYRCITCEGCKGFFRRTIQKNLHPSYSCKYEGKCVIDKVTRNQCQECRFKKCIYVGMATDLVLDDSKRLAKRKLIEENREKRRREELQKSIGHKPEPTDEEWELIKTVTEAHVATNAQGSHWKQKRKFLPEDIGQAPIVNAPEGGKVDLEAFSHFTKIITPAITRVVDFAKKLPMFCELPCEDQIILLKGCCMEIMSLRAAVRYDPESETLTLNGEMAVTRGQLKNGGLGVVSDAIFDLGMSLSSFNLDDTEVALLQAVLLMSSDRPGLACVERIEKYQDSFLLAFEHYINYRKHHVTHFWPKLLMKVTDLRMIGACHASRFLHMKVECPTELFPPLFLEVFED

On to `CCN(CC)CCNC(=O)c1c(C)[nH]c(/C=C2\C(=O)Nc3ccc(F)cc32)c1C`, for which the AC50 – broadly, the midpoint of the concentration-response curve, whichever way the signal moves – in [1] is 8.81 µM (active); in assay [2], 12.8 µM (active). Further, the outcome in [3] was inactive.

For `CC(C)(C)CC(C)(C)c1ccc(O)c(Cc2ccc(Cl)cc2Cl)c1`, the result in assay [4] was inactive.

On to `Cc1c(O)cccc1C(=O)N[C@@H](CSc1ccccc1)[C@H](O)CN1C[C@H]2CCCC[C@H]2C[C@H]1C(=O)NC(C)(C)C`, for which the AC50 in assay [5] is 3.11 µM (active); in assay [6], 13.8 µM (active); in assay [7], 25 µM (active); in [8], 18.7 µM (active); in assay [9], 12.7 µM (active); in [10], 8.08 µM (active). In addition, the AC50 in [11] was 13.4 µM (active); in [12], 19.9 µM (active); in assay [13], 7.87 µM (active); in assay [14], 7.21 µM (active); in [15], 0.596 µM (active); in assay [16], 14.5 µM (active). For the same molecule, the AC50 was 9.82 µM (active) in assay [17], 8.12 µM (active) in assay [18] and 7.38 µM (active) in assay [19]. In addition, in assay [20], the outcome was inactive.

Consider `CC1(C)S[C@@H]2[C@H](NC(=O)[C@H](N)c3ccc(O)cc3)C(=O)N2[C@H]1C(=O)O`, for which the outcome in [5], in assay [6], in [7], in assay [8], in [9] and in assay [10] was inactive. Also, the result in [11], in assay [12], in [13], in assay [14], in assay [15] and in [16] was inactive. Also, the molecule was classed as inactive in assay [17], in assay [18], in assay [19] and in assay [20].
